We go through 52 molecules from PubChem BioAssay AID2501 (Southern Research Specialized Biocontainment Screening …, 2010).

SMILES strings stand for the structures. The whole screen tested about 2,200 compounds, of which about 1,200 (55%) were called active. The set was probably picked from earlier hits. The list shows a part of the results. A number with no mark means an inactive call. Cut-off not given; nearly all actives show IC50 up to about 92 µM.

The inhibition is the relative decrease from the control value, in per cent. In general, IC50 refers to the midpoint of a concentration-inhibition curve.

This assay in a line: counter assay for TAg ATPase ADP read-out – biochemical, ADP-Hunter, fluorescence, counter-screen (AID 2501).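 Further: purified T antigen ATPase.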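 On inhibition: 0% = enzyme with vehicle and 100% = reference inhibitor wells; higher means more inhibition.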 The settings on record: series mostly up to 100 µM; inhibition: at the top concentration. (Counterscreens check selectivity or assay interference.)
On to `CCOC(=O)C1(CCc2ccccc2)CCN(C(=O)CCc2cnn(C)c2)CC1`, for which the “inhibition” value was -29.5%.
On to `N#CCn1c(CCl)nc2ccccc2c1=O`, for which the “inhibition” value is -26.1%.
As for `O=C(C1=C[C@@H](c2ccc(Br)cc2)C[C@@H](OCCCCO)O1)N1CCOCC1`, the “inhibition” value was 10.4%.
For `O=C(NCc1ccco1)Nc1cccs1`, the “inhibition” value was 13.2%.
Still for that read-out and setting: the same measure for `O=C1/C(=C/C=C/c2ccco2)SC(=S)N1NS(=O)(=O)c1ccccc1`: 22.8% [at 12.5 µM].
`N#C/C(=C\c1ccc(O)c(O)c1)C(=O)Nc1cccc2ncccc12`: the IC50 is 4.88 µM (active).
Take `Cc1ccc(S(=O)(=O)N2[C@@H](c3ccc(Cl)cc3)C(C(=O)O)=CC[C@H]2c2ccc(C(C)C)cc2)cc1`: the “inhibition” value was -7.5%.
For the molecule `CC(/C=N/n1c(-c2cccnc2)n[nH]c1=S)=C\c1ccccc1`, the IC50 is 38.8 µM (active).
Take `Cc1cc(/C=C(\C#N)C(=O)NC2CCCCCC2)c(C)n1C`: the “inhibition” value was -11.6%.
`COc1ccc2[nH]c3c(=O)n(CCCCC(=O)NCCN4CCCC4)c(=S)[nH]c3c2c1`: the IC50 is 6.28 µM (active).
In the case of `CN(C)c1ccc(N/C=C/C(=O)c2ccccc2)cc1`, the IC50 was 3.25 µM (active).
As to `Oc1ccc2[nH]ccc2c1`, the IC50 is 2.23 µM (active).
Consider `Oc1ccc(-c2nc3cnccn3c2Nc2ccc3c(c2)OCCO3)cc1`, for which the IC50 was 3.53 µM (active).
Still for that read-out and setting: the same measure for `OC1CCN(C(=S)Nc2ccc(Nc3ccccc3)cc2)CC1`: 2.9 µM (active); for `COc1ccc(N2CSC3=C(C#N)C(c4cccc(OC)c4OC)CC(=O)N3C2)cc1` (configuration not stated): 5.84 µM (active).
For the molecule `O=C(O)CC(C(=O)O)n1nc(-c2ccccc2)cc1-c1ccccc1` (configuration not stated), the “inhibition” value was -0.27%.
As to `COc1cc(C(c2c(C)[nH][nH]c2=O)c2c(C)[nH][nH]c2=O)ccc1OC(C)C`, the IC50 was 69 µM (active).
In the case of `Cc1cc2c(Nc3ccc(O)cc3)ncnc2s1`, the IC50 is 3.61 µM (active).
With `CCC[C@@H]1CCCO[C@@](C(=O)NCc2ccc(S(C)(=O)=O)cc2)(C(F)(F)F)C1`, the “inhibition” value is 8.24%.
Turning to `COc1ccccc1NC(=O)c1c(NC(=O)CCC(=O)O)sc2c1CCCCC2`, the “inhibition” value is 11.2%.
For `CC(=O)Nc1ccc(S(=O)(=O)Nc2nc3ccccc3nc2Nc2ccc(N)cc2)cc1`, the IC50 is 5.8 µM (active).
In the case of `COc1cc(/C=C(\C#N)C(=O)N2CCc3ccccc32)ccc1O`, the IC50 was 2.3 µM (active).
Turning to `CN(C)c1ccc(N=c2sc3ccccc3n2C)cc1`, the 50% inhibitory concentration (IC50) was 7.65 µM (active).
Still for that read-out and setting: the same measure for `CCOc1ccc(OCCC(=O)OCC(=O)N2CCN(S(=O)(=O)c3ccc(C)cc3)CC2)cc1`: 10.1 µM (active).
On the same count and under the same terms, for `COc1cc(/C=N/NC(=O)CCn2nc(C)cc2C)ccc1O` the value was 6.73 µM (active).
`COc1cc(/C=N/NC(=O)c2ccccc2O)ccc1OC(=O)CC1SC(=O)NC1=O` (configuration not stated): the IC50 is 33.4 µM (active).
Still for that read-out and setting: the same measure for `CCN(CC)c1ccc(NC(=O)C2CC(=O)N(Cc3ccccc3)C2)cc1` (configuration not stated): 5.88 µM (active).
Turning to `COc1cc([N+](=O)[O-])cc(/C=N/NC(=O)CC#N)c1O`, the “inhibition” value was -12.9%.
In the case of `CCOC(=O)N1CCN(c2ccc(O)cc2)CC1`, the IC50 is 4.16 µM (active).
Still for that read-out and setting: for `Cc1ccc2cn[nH]c2c1N` the value was 6.68 µM (active).
Turning to `C/C(=N\NC(=O)c1csc(C)c1C)c1ccc(C)s1`, the “inhibition” value is -12.3%.
Still for that read-out and setting: for `O=c1cc(-c2ccccc2Cl)oc2cc(O)cc(O)c12` the value was -10.2%.
As to `Cc1c(NC(=O)C(C)OC(=O)/C=C/c2ccco2)c(=O)n(-c2ccccc2)n1C` (configuration not stated), the “inhibition” value was 12.1%.
The same measure, in the same setting: for `O=C1CSC(=S)N1/N=C/c1ccc(O)c([N+](=O)[O-])c1` the value was 6.19% [at 50 µM].
Consider `c1ccc(-c2csc(NNC3=NCCCCC3)n2)cc1`, for which the IC50 was 13.6 µM (active).
For the molecule `CN(C)c1ccc(NC(=O)CN2CCC(C(=O)c3ccc(F)cc3)CC2)cc1`, the concentration for half-maximal inhibition (IC50) was 3.05 µM (active).
For `CC(=O)Nc1ccc(S(=O)(=O)Nc2nc3ccccc3nc2Nc2ccc(O)cc2)cc1`, the concentration for half-maximal inhibition (IC50) was 7.76 µM (active).
On the same count and under the same terms, the same measure for `CCOC(=O)CNc1c(-c2ccc(O)cc2)nc2ccccn12`: 4.76 µM (active).
As to `Cc1ccnc(NC(=S)NC(=O)/C=C/c2ccco2)c1`, the “inhibition” value was 8.26%.
With `OCC1CCCN(C(=S)Nc2ccc(Nc3ccccc3)cc2)C1` (configuration not stated), the IC50 was 3.07 µM (active).
In the case of `CCN(CC)c1ccc(NC(=O)CCNS(=O)(=O)c2ccc3c(c2)CCC(=O)N3)c(C)c1`, the IC50 was 7.36 µM (active).
Same read-out and setting: for `O=C1Nc2ccccc2/C1=N\N=C\c1ccc(O)c(O)c1` the value was 8.1 µM (active).
With `CCCCCCNC(=O)N[C@H](C(=O)NCCC[C@H]1CN2C(=NC[C@H]2C)N1CCC(c1ccccc1)c1ccccc1)C(C)O` (some centres not stated), the “inhibition” value was 3.98%.
Same read-out and setting: for `COc1cc(SC)ccc1C(=O)N1CCN(Cc2ccccc2)CC1` the value was -2.78%.
Turning to `Oc1ccc(Nc2nc(Cl)nc(NCc3ccco3)n2)cc1`, the IC50 is 6.71 µM (active).
For the molecule `COc1ccc(NC2CCCN(Cc3cccc4cnccc34)C2)cc1OC` (configuration not stated), the half-inhibitory concentration (IC50) was 8.39 µM (active).
Consider `O=C1c2ccccc2C(=O)N1CCc1c[nH]c2ccc(O)cc12`, for which the IC50 was 7.26 µM (active).
Regarding `CCOc1ccc(CCNC(=O)c2cc(-c3ccccc3)c(N3CCOCC3)s2)cc1OCC`, the “inhibition” value is 5.68%.
Still for that read-out and setting: the same measure for `CCS(=O)(=O)N1CCC(C(=O)NCCN2CCOCC2)CC1`: 20.6% [at 50 µM].
As for `C=C(CC)C(=O)c1ccc(OCC(=O)O)c(Cl)c1Cl`, the “inhibition” value was 2.1%.
Regarding `COc1ccc(O)c(C(=O)C2c3ccccc3C(=O)N2c2ccc(C)cc2)c1` (configuration not stated), the “inhibition” value was -11.1%.
As for `Cc1ccc(-c2cc(C(=O)NCc3ccco3)c3ccccc3n2)o1`, the “inhibition” value is -48.7%.
